# Tests used:
# [1] = target: Tyrosine-protein kinase SYK (Homo sapiens) (UniProt P43405); conditions: at 10 µM
# [2] = target: T1, Mitogen-activated protein kinase kinase kinase 7 (Homo sapiens) (UniProt O43318); conditions: at 1 µM
# T1 sequence (whole entry): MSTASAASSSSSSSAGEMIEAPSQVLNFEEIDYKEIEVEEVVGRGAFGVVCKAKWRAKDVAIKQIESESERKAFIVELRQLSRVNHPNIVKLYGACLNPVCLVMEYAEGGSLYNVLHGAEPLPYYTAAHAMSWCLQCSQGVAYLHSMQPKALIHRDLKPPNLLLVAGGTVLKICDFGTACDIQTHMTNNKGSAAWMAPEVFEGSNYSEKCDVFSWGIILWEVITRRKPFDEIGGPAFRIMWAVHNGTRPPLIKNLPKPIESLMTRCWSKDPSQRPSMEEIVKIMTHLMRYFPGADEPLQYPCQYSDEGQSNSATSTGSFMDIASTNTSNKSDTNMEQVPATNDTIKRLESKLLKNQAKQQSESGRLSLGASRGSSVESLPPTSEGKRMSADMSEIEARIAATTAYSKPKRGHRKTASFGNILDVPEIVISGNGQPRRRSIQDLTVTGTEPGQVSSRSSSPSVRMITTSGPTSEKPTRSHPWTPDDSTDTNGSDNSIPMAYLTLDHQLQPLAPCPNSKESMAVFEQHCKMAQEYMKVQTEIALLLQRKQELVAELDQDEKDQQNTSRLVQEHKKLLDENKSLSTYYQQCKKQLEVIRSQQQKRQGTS
# [3] = target: T1, Mitogen-activated protein kinase kinase kinase 7 (Homo sapiens); conditions: at 10 µM
# [4] = target: T2, Serine/threonine-protein kinase TAO1 (Homo sapiens) (UniProt Q7L7X3); conditions: at 1 µM
# T2 sequence (whole entry): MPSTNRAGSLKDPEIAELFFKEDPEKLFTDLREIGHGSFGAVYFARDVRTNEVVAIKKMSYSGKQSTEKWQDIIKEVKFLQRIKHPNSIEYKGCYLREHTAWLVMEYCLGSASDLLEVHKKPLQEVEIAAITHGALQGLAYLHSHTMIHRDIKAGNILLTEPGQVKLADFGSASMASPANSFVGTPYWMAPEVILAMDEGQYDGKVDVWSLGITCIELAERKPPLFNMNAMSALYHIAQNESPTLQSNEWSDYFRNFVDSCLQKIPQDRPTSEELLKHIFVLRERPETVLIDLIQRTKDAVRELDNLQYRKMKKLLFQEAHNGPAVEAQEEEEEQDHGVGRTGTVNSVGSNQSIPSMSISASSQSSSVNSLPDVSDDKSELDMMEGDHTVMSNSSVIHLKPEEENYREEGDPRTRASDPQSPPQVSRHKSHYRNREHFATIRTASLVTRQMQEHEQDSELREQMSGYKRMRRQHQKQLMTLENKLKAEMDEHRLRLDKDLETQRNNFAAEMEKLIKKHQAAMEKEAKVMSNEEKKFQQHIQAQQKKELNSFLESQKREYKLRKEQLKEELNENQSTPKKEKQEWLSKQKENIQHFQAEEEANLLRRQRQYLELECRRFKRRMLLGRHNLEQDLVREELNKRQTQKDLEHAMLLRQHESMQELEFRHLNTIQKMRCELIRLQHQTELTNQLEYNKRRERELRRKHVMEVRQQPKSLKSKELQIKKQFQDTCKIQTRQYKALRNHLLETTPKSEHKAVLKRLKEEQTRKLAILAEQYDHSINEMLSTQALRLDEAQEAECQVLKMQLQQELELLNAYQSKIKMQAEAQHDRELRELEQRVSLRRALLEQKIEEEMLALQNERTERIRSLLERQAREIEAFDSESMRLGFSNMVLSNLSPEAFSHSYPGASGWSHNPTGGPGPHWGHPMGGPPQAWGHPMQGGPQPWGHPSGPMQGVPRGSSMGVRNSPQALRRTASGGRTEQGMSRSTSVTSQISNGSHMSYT
# [5] = target: T2, Serine/threonine-protein kinase TAO1 (Homo sapiens); conditions: at 10 µM
# [6] = target: T3, Serine/threonine-protein kinase TAO2 (Homo sapiens) (UniProt Q9UL54); conditions: at 1 µM
# T3 sequence (whole entry): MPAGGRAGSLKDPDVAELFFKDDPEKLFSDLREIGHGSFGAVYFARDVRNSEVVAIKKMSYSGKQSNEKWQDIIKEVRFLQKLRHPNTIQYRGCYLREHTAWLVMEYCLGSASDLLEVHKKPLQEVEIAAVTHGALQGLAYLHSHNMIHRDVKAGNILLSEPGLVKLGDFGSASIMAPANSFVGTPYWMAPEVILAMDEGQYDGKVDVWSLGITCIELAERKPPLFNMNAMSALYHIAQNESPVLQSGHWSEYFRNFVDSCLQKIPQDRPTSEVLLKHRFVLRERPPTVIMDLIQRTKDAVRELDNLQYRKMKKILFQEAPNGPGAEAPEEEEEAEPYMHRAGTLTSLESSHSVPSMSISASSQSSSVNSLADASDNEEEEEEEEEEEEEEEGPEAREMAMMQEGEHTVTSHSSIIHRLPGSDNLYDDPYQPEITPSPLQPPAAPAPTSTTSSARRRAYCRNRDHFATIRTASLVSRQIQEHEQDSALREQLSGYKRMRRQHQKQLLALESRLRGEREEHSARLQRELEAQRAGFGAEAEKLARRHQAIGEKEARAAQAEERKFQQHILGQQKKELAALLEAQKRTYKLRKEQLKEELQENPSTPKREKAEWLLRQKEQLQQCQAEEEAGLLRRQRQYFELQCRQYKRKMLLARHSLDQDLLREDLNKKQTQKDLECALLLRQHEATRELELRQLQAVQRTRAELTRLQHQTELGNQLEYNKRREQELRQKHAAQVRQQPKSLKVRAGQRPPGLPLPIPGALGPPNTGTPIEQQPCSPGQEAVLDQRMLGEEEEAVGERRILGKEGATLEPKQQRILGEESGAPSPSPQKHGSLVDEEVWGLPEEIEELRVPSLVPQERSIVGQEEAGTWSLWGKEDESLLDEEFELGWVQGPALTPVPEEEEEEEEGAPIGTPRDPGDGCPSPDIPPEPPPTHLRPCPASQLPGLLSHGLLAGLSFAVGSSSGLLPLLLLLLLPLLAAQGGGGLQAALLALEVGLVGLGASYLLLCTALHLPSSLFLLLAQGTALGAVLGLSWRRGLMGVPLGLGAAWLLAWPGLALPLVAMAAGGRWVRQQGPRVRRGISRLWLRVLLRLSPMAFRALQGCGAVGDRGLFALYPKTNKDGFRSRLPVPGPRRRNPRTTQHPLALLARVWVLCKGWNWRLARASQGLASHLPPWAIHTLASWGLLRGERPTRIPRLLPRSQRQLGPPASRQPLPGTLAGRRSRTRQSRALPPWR
# [7] = target: T3, Serine/threonine-protein kinase TAO2 (Homo sapiens); conditions: at 10 µM
# [8] = target: T4, Serine/threonine-protein kinase TAO3 (Homo sapiens) (UniProt Q9H2K8); conditions: at 1 µM
# T4 sequence (whole entry): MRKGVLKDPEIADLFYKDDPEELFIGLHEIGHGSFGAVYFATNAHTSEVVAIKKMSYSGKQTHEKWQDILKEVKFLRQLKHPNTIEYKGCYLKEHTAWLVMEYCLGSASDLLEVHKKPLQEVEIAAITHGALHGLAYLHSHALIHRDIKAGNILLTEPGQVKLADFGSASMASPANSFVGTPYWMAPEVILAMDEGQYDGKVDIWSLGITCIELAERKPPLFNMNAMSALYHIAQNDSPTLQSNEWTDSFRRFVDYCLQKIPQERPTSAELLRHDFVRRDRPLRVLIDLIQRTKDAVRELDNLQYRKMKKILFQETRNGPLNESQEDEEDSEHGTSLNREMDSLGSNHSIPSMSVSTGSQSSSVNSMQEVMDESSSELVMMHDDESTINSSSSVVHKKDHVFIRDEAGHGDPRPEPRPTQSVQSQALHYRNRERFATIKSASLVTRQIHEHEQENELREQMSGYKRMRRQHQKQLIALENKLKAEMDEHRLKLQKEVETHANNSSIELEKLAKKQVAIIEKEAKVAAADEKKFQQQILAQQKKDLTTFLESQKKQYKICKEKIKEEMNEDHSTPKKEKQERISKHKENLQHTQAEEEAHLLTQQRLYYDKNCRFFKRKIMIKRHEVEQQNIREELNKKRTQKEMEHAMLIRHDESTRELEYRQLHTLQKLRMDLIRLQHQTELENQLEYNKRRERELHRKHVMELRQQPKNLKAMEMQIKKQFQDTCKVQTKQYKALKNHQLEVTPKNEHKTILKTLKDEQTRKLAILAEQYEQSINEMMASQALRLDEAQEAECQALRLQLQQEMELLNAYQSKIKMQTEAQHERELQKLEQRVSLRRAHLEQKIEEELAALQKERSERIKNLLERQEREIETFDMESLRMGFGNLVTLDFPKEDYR
# [9] = target: T4, Serine/threonine-protein kinase TAO3 (Homo sapiens); conditions: at 10 µM
smiles,measurement,setting,value
O=C(O)/C=C/c1cc(Br)c(Br)c(Br)c1Br,residual activity,[1],84%
same,residual activity,[2],107%
same,residual activity,[3],95%
same,residual activity,[4],77%
same,residual activity,[5],29%
same,residual activity,[6],84%
same,residual activity,[7],68%
same,residual activity,[8],81%
same,residual activity,[9],26%
